One assay relates to HCC1937. As to the kind of experiment: relative cell viability, compound + RSL3, vs DMSO (fraction of DMSO control); higher = less growth inhibition. The settings on record: 72 h.
For another assay, the system named is MDA-MB-231. Described as above. The settings on record: 72 h.

This note sets out measurements from the supplement of paper PMC9492666.

Where a name gives a salt, the structure may show the parent alone.
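Further: breast cancer cell viability read out with the CCK-8 kit after co-treatment of each compound with the ferroptosis inducer RSL3.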

For `CCOP(=O)(OCC)C(=Cc1cc(C(C)(C)C)c(O)c(C(C)(C)C)c1)P(=O)(OCC)OCC` + COC(=O)c1ccc([C@H]2c3[nH]c4ccccc4c3C[C@H](C(=O)OC)N2C(=O)CCl)cc1 [RSL3], the relative cell viability stood at 0.274 with HCC1937 and 0.448 in the assay on MDA-MB-231.

As to `O=C(O)CN(CC(=O)O)c1ccccc1OCCOc1ccccc1N(CC(=O)O)CC(=O)O` + COC(=O)c1ccc([C@H]2c3[nH]c4ccccc4c3C[C@H](C(=O)OC)N2C(=O)CCl)cc1 [RSL3], the relative cell viability in the assay on HCC1937 came out at 0.308; with MDA-MB-231, 0.581.

`C=C(C)[C@@H]1CC[C@]2(CO)CC[C@]3(C)[C@H](CC[C@@H]4[C@@]5(C)CC[C@H](O)C(C)(C)[C@@H]5CC[C@]43C)[C@@H]12` [Betulin] + COC(=O)c1ccc([C@H]2c3[nH]c4ccccc4c3C[C@H](C(=O)OC)N2C(=O)CCl)cc1 [RSL3]: the relative cell viability in the assay with HCC1937 is 0.619; with MDA-MB-231 it was 0.453.

With `CC[C@H](C)C(=O)O[C@H]1CCC=C2C=C[C@H](C)[C@H](CC[C@@H]3C[C@@H](O)CC(=O)O3)[C@H]21` [Mevastatin] + COC(=O)c1ccc([C@H]2c3[nH]c4ccccc4c3C[C@H](C(=O)OC)N2C(=O)CCl)cc1 [RSL3], the relative cell viability in the assay on HCC1937 came out at 0.707; with MDA-MB-231, 0.369.

Regarding `C=C(C)[C@@H]1CC[C@]2(C)CC[C@]3(C)[C@H](CC[C@@H]4[C@@]5(C)CCC(=O)C(C)(C)[C@@H]5CC[C@]43C)[C@@H]12` + COC(=O)c1ccc([C@H]2c3[nH]c4ccccc4c3C[C@H](C(=O)OC)N2C(=O)CCl)cc1 [RSL3], the relative cell viability is 0.595 in the assay on HCC1937 and 0.688 in the assay on MDA-MB-231.

For the molecule `CC(=O)Oc1cc(C(F)(F)F)ccc1C(=O)O` [Triflusal] + COC(=O)c1ccc([C@H]2c3[nH]c4ccccc4c3C[C@H](C(=O)OC)N2C(=O)CCl)cc1 [RSL3], the relative cell viability in the assay with HCC1937 was 0.717; with MDA-MB-231 it was 0.492.

With `CCN(CC)CCCC(C)Nc1c2ccc(Cl)cc2nc2ccc(OC)cc12` (stereo not drawn) [Quinacrine dihydrochloride] + COC(=O)c1ccc([C@H]2c3[nH]c4ccccc4c3C[C@H](C(=O)OC)N2C(=O)CCl)cc1 [RSL3], the relative cell viability in the assay with HCC1937 is 0.301; in the assay with MDA-MB-231 it was 0.283.

As for `Fc1ccc(-c2c3cccc(C(F)(F)F)c3nn2Cc2ccc(F)cc2Cl)cc1` + COC(=O)c1ccc([C@H]2c3[nH]c4ccccc4c3C[C@H](C(=O)OC)N2C(=O)CCl)cc1 [RSL3], the relative cell viability with HCC1937 stood at 0.756; in the assay with MDA-MB-231 it was 0.578.

For the molecule `Cc1c2c(=O)n(-c3ccccc3Cl)[nH]c2cc(=O)n1Cc1ccccn1` + COC(=O)c1ccc([C@H]2c3[nH]c4ccccc4c3C[C@H](C(=O)OC)N2C(=O)CCl)cc1 [RSL3], the relative cell viability in the assay with HCC1937 was found to be 0.452; in the assay with MDA-MB-231, 0.626.

`O=C(Nc1cccnc1)N1CCC(Cc2cccc(Oc3ccc(C(F)(F)F)cn3)c2)CC1` + COC(=O)c1ccc([C@H]2c3[nH]c4ccccc4c3C[C@H](C(=O)OC)N2C(=O)CCl)cc1 [RSL3]: the relative cell viability in the assay on HCC1937 stood at 0.727; in the assay with MDA-MB-231, 0.644.

On to `C[C@H](CCOc1cccc(CC(=O)O)c1)N(Cc1cccc(C(F)(F)F)c1Cl)CC(c1ccccc1)c1ccccc1` + COC(=O)c1ccc([C@H]2c3[nH]c4ccccc4c3C[C@H](C(=O)OC)N2C(=O)CCl)cc1 [RSL3], for which the relative cell viability is 0.318 with HCC1937 and 0.532 in the assay on MDA-MB-231.

For the molecule `CN(C)c1cccc(-c2c3c(=O)n(-c4ccccc4Cl)[nH]c3cc(=O)n2C)c1` + COC(=O)c1ccc([C@H]2c3[nH]c4ccccc4c3C[C@H](C(=O)OC)N2C(=O)CCl)cc1 [RSL3], the results for the relative cell viability with HCC1937 and with MDA-MB-231 were 0.433 and 0.579, respectively.

Consider `c1cc(-c2cnn3cc(-c4ccc(OCCN5CCCCC5)cc4)cnc23)ccn1` [Dorsomorphin dihydrochloride] + COC(=O)c1ccc([C@H]2c3[nH]c4ccccc4c3C[C@H](C(=O)OC)N2C(=O)CCl)cc1 [RSL3], for which the relative cell viability in the assay with HCC1937 turned out to be 0.111; in the assay on MDA-MB-231, 0.286.

`CC1(C)CC[C@]2(C(=O)O[C@@H]3O[C@H](CO)[C@@H](O)[C@H](O)[C@H]3O)CC[C@]3(C)C(=CC[C@@H]4[C@@]5(C)CC[C@H](O[C@@H]6O[C@H](C(=O)O)[C@@H](O)[C@H](O)[C@H]6O[C@@H]6O[C@H](CO)[C@@H](O)[C@H](O)[C@H]6O)C(C)(C)[C@@H]5CC[C@]43C)[C@@H]2C1` [Ginsenoside Ro] + COC(=O)c1ccc([C@H]2c3[nH]c4ccccc4c3C[C@H](C(=O)OC)N2C(=O)CCl)cc1 [RSL3]: the relative cell viability in the assay with HCC1937 turned out to be 0.375; with MDA-MB-231, 0.478.

With `CCC(CC)CC1(C(=O)Nc2ccccc2SC(=O)C(C)C)CCCCC1` [Dalcetrapib] + COC(=O)c1ccc([C@H]2c3[nH]c4ccccc4c3C[C@H](C(=O)OC)N2C(=O)CCl)cc1 [RSL3], the relative cell viability with HCC1937 turned out to be 0.654; with MDA-MB-231 it was 0.684.

On to `O=C(O)C(=O)Nc1sc2c(c1C(=O)O)CCNC2` + COC(=O)c1ccc([C@H]2c3[nH]c4ccccc4c3C[C@H](C(=O)OC)N2C(=O)CCl)cc1 [RSL3], for which the figures for the relative cell viability in the assay on HCC1937 and in the assay on MDA-MB-231 were 0.541 and 0.648, respectively.

With `COc1ccc(CN2CCC(c3ccc4nc(C(=O)N5CCN(Cc6ccc(C(F)(F)F)cc6)CC5)[nH]c4c3)CC2)cn1` + COC(=O)c1ccc([C@H]2c3[nH]c4ccccc4c3C[C@H](C(=O)OC)N2C(=O)CCl)cc1 [RSL3], the relative cell viability in the assay with HCC1937 came to 0.351; in the assay with MDA-MB-231, 0.562.

Turning to `CCN(CC)C(=O)N1CCN(C)CC1` [Diethylcarbamazine citrate] + COC(=O)c1ccc([C@H]2c3[nH]c4ccccc4c3C[C@H](C(=O)OC)N2C(=O)CCl)cc1 [RSL3], the relative cell viability with HCC1937 worked out at 0.61; in the assay with MDA-MB-231, 0.581.

As to `CC(C)[C@H]1CC[C@H](C(=O)N[C@H](Cc2ccccc2)C(=O)O)CC1` [Nateglinide] + COC(=O)c1ccc([C@H]2c3[nH]c4ccccc4c3C[C@H](C(=O)OC)N2C(=O)CCl)cc1 [RSL3], the relative cell viability with HCC1937 was 0.594; in the assay on MDA-MB-231 it was 0.487.

As to `CCN(CC)c1ccc(C=NNC(=O)c2ccncc2)c(O)c1` + COC(=O)c1ccc([C@H]2c3[nH]c4ccccc4c3C[C@H](C(=O)OC)N2C(=O)CCl)cc1 [RSL3], the relative cell viability in the assay with HCC1937 was found to be 0.265; with MDA-MB-231, 0.611.

Take `C[C@H](CCC(=O)O)[C@H]1CC[C@H]2[C@@H]3CC[C@@H]4C[C@H](O)CC[C@]4(C)[C@H]3CC[C@]12C` [Lithocholic acid] + COC(=O)c1ccc([C@H]2c3[nH]c4ccccc4c3C[C@H](C(=O)OC)N2C(=O)CCl)cc1 [RSL3]: the figures for the relative cell viability in the assay with HCC1937 and in the assay on MDA-MB-231 were 0.844 and 0.649, respectively.

For the molecule `CC(C)c1cc(C(C)C)c(CC(=O)NS(=O)(=O)Oc2c(C(C)C)cccc2C(C)C)c(C(C)C)c1` [Avasimibe] + COC(=O)c1ccc([C@H]2c3[nH]c4ccccc4c3C[C@H](C(=O)OC)N2C(=O)CCl)cc1 [RSL3], the values for the relative cell viability with HCC1937 and with MDA-MB-231 were 0.322 and 0.511, respectively.

Consider `C=CCc1ccc(O)c(-c2cc(CC=C)ccc2O)c1` [Magnolol] + COC(=O)c1ccc([C@H]2c3[nH]c4ccccc4c3C[C@H](C(=O)OC)N2C(=O)CCl)cc1 [RSL3], for which the figures for the relative cell viability in the assay on HCC1937 and in the assay with MDA-MB-231 were 0.789 and 0.668, respectively.

`c1cc(-c2cnn3cc(-c4ccc(OCCN5CCCCC5)cc4)cnc23)ccn1` [Dorsomorphin] + COC(=O)c1ccc([C@H]2c3[nH]c4ccccc4c3C[C@H](C(=O)OC)N2C(=O)CCl)cc1 [RSL3]: the figures for the relative cell viability with HCC1937 and in the assay with MDA-MB-231 were 0.123 and 0.31, respectively.

Turning to `CCC(C)(Oc1ccc(C2(c3ccc(OC(C)(CC)C(=O)O)cc3)CCCCC2)cc1)C(=O)O` (stereo not drawn) [Clinofibrate] + COC(=O)c1ccc([C@H]2c3[nH]c4ccccc4c3C[C@H](C(=O)OC)N2C(=O)CCl)cc1 [RSL3], the relative cell viability in the assay with HCC1937 is 0.561; in the assay with MDA-MB-231, 0.452.

Consider `Cc1c(C(=O)NN2CCCCC2)nn(-c2ccc(Cl)cc2Cl)c1-c1ccc(Cl)cc1` [Rimonabant] + COC(=O)c1ccc([C@H]2c3[nH]c4ccccc4c3C[C@H](C(=O)OC)N2C(=O)CCl)cc1 [RSL3], for which the relative cell viability with HCC1937 stood at 0.649; in the assay with MDA-MB-231, 0.216.

Regarding `CCCCCCCCCCC#CC#CCCCCCCCCC(=O)O` [10,12-Tricosadiynoic acid] + COC(=O)c1ccc([C@H]2c3[nH]c4ccccc4c3C[C@H](C(=O)OC)N2C(=O)CCl)cc1 [RSL3], the relative cell viability in the assay on HCC1937 was found to be 0.4; with MDA-MB-231, 0.634.

For the molecule `CCC(=O)O[C@]1(C(=O)CCl)[C@@H](C)C[C@H]2[C@@H]3C[C@H](F)C4=CC(=O)C=C[C@]4(C)[C@@]3(F)[C@@H](O)C[C@@]21C` [Halobetasol Propionate] + COC(=O)c1ccc([C@H]2c3[nH]c4ccccc4c3C[C@H](C(=O)OC)N2C(=O)CCl)cc1 [RSL3], the relative cell viability stood at 0.393 in the assay with HCC1937 and 0.592 in the assay with MDA-MB-231.

On to `Cc1nc(-c2nc(-c3ccc(OC(F)(F)F)cc3)no2)nn1Cc1cccc(N2CCC(S(C)(=O)=O)CC2)c1` + COC(=O)c1ccc([C@H]2c3[nH]c4ccccc4c3C[C@H](C(=O)OC)N2C(=O)CCl)cc1 [RSL3], for which the relative cell viability with HCC1937 is 0.417; with MDA-MB-231, 0.559.

Turning to `Cc1cc(C)c(S(=O)(=O)N(CCc2cccc(Br)c2)Cc2ccc(-c3cccc(S(C)(=O)=O)c3)cc2)c(C)c1` + COC(=O)c1ccc([C@H]2c3[nH]c4ccccc4c3C[C@H](C(=O)OC)N2C(=O)CCl)cc1 [RSL3], the relative cell viability with HCC1937 stood at 0.636; in the assay with MDA-MB-231, 0.475.

For the molecule `COc1ccc2c(c1)c(CC(=O)O)c(C)n2C(=O)c1ccc(Cl)cc1` [Indometacin] + COC(=O)c1ccc([C@H]2c3[nH]c4ccccc4c3C[C@H](C(=O)OC)N2C(=O)CCl)cc1 [RSL3], the relative cell viability is 1.01 in the assay on HCC1937 and 0.61 in the assay on MDA-MB-231.

For `O=C1/C(=C/c2cccs2)CC/C1=C\c1cccs1` + COC(=O)c1ccc([C@H]2c3[nH]c4ccccc4c3C[C@H](C(=O)OC)N2C(=O)CCl)cc1 [RSL3], the results for the relative cell viability with HCC1937 and in the assay with MDA-MB-231 were 0.357 and 0.49, respectively.

With `NC(=O)c1ncn([C@@H]2O[C@H](CO)[C@@H](O)[C@H]2O)c1N` [AICAR (Acadesine)] + COC(=O)c1ccc([C@H]2c3[nH]c4ccccc4c3C[C@H](C(=O)OC)N2C(=O)CCl)cc1 [RSL3], the figures for the relative cell viability in the assay with HCC1937 and with MDA-MB-231 were 0.646 and 0.584, respectively.

In the case of `CC1=C(/C=C/C(C)=C/C=C/C(C)=C/C=C/C=C(C)/C=C/C=C(C)/C=C/C2=C(C)C(=O)[C@@H](O)CC2(C)C)C(C)(C)C[C@H](O)C1=O` [Astaxanthin] + COC(=O)c1ccc([C@H]2c3[nH]c4ccccc4c3C[C@H](C(=O)OC)N2C(=O)CCl)cc1 [RSL3], the results for the relative cell viability in the assay on HCC1937 and with MDA-MB-231 were 0.562 and 0.689, respectively.
